Assay results taken from the supplement of paper PMC11732987, “Enantioselective OTUD7B fragment discovery through chemoproteomics screening and high-throughput optimisation” (Communications Chemistry, 2025).

What was measured:
Experiment in all cases: log2 ratio of Biotin-Ahx-Ub-VS probe labelling (fragment/DMSO); higher = less target engagement (more negative = stronger competition), active = hit call of the paper (q ≤ 0.05, log2 ratio ≤ -1)
Details in all cases: compound concentration: 200 uM; treatment time: 3 h
USP42 = target: T1, USP42 (UniProt Q9H9J4)
T1 sequence (whole entry): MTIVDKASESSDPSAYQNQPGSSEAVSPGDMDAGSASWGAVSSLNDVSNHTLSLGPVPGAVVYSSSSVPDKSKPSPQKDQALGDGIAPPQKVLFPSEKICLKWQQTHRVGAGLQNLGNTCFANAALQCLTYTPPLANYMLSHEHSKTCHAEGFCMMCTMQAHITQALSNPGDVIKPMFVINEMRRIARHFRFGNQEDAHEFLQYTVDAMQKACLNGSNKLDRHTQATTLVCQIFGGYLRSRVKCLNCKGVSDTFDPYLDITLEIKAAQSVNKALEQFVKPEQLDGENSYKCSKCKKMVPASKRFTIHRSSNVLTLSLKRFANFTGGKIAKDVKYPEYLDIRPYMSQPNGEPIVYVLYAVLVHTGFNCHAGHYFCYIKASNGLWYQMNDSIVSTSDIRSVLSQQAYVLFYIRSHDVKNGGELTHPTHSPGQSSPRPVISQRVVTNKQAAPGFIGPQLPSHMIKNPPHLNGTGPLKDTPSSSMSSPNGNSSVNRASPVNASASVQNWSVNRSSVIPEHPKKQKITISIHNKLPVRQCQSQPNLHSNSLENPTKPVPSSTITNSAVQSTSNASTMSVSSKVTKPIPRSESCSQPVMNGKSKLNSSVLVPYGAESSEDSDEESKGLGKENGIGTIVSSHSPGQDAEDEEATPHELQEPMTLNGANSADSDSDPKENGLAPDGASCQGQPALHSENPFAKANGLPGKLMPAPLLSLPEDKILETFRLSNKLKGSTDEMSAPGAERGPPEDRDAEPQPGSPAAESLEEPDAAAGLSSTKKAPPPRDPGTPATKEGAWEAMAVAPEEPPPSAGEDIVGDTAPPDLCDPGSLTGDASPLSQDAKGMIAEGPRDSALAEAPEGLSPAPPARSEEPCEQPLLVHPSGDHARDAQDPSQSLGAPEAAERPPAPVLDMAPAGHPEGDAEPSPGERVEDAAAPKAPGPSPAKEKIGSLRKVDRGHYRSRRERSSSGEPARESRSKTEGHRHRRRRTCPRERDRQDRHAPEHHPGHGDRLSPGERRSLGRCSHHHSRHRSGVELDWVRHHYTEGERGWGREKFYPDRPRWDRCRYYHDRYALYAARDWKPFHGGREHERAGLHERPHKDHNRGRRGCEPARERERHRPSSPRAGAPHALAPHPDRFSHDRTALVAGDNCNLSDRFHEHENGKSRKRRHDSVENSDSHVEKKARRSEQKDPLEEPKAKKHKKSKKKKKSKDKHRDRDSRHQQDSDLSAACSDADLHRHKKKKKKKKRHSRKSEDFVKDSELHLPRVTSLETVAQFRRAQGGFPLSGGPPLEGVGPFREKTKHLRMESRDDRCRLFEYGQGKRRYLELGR
How it was run: (§1)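 Labelled DUBs from HEK293T lysate were NeutrAvidin-enriched, digested with LysC and trypsin, and run by diaPASEF LC-MS/MS. Before that, each 495 µg sample in Tris/CHAPS/IGEPAL buffer with protease inhibitors was treated in triplicate with fragment at 200 µM or vehicle for 3 h, then with Biotin-Ahx-Ub-VS at 0.5 µM final for 1 h. Values are average log2 ratios of fragment over vehicle by unpaired t-test, based on global-median-normalised Spectronaut label-free quantities from proteins with ≥2 unique peptides.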

USP46 = USP46 (UniProt P62068)
Sequence of USP46 (P62068 whole entry): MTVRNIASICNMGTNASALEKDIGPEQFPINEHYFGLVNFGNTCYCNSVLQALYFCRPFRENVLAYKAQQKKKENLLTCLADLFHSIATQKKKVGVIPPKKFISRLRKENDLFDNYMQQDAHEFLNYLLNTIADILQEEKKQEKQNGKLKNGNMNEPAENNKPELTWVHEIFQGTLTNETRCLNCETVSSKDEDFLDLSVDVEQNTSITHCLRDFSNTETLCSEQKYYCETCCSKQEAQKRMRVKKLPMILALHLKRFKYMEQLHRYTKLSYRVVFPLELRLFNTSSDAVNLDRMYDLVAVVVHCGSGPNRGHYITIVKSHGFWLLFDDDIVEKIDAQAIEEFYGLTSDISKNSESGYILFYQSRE
How it was run: as §1

USP47 = target: T2, USP47 (UniProt Q96K76)
T2 sequence (whole entry): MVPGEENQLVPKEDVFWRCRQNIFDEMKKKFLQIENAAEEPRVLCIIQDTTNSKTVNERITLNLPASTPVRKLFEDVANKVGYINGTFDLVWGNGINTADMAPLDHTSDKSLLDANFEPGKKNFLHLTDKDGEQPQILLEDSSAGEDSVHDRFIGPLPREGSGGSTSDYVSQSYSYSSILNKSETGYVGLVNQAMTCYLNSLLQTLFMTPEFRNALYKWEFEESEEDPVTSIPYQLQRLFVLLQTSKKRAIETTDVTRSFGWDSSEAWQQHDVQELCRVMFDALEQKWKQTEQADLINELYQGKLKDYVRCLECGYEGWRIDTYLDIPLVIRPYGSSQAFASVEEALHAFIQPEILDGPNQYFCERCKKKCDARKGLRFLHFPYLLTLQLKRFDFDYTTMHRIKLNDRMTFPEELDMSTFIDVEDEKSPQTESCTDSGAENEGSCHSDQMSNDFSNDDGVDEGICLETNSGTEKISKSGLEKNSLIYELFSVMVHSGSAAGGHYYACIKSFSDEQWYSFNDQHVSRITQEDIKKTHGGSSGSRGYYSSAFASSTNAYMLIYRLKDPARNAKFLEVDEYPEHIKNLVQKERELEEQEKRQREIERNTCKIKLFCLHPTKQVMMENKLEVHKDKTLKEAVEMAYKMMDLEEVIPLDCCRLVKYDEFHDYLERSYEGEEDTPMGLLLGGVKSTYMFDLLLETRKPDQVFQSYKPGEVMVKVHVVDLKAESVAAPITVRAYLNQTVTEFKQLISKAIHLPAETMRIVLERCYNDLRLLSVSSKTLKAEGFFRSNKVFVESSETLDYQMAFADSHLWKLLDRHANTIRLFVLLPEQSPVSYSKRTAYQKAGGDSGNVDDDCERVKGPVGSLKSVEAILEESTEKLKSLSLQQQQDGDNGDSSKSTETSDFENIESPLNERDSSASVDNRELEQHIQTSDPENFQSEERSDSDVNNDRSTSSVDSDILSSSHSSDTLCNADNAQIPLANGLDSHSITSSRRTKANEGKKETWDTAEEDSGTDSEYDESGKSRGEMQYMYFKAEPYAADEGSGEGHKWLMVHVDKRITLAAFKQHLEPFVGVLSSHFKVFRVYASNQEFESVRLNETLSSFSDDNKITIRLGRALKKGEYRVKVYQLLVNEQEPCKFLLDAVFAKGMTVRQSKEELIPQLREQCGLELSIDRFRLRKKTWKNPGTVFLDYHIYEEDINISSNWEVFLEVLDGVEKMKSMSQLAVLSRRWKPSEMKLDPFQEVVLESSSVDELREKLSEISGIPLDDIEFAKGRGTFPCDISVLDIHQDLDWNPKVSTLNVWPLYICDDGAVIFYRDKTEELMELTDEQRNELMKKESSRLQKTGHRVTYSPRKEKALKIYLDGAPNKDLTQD
How it was run: as §1

USP48 = target: T3, USP48 (UniProt Q86UV5)
T3 sequence (whole entry): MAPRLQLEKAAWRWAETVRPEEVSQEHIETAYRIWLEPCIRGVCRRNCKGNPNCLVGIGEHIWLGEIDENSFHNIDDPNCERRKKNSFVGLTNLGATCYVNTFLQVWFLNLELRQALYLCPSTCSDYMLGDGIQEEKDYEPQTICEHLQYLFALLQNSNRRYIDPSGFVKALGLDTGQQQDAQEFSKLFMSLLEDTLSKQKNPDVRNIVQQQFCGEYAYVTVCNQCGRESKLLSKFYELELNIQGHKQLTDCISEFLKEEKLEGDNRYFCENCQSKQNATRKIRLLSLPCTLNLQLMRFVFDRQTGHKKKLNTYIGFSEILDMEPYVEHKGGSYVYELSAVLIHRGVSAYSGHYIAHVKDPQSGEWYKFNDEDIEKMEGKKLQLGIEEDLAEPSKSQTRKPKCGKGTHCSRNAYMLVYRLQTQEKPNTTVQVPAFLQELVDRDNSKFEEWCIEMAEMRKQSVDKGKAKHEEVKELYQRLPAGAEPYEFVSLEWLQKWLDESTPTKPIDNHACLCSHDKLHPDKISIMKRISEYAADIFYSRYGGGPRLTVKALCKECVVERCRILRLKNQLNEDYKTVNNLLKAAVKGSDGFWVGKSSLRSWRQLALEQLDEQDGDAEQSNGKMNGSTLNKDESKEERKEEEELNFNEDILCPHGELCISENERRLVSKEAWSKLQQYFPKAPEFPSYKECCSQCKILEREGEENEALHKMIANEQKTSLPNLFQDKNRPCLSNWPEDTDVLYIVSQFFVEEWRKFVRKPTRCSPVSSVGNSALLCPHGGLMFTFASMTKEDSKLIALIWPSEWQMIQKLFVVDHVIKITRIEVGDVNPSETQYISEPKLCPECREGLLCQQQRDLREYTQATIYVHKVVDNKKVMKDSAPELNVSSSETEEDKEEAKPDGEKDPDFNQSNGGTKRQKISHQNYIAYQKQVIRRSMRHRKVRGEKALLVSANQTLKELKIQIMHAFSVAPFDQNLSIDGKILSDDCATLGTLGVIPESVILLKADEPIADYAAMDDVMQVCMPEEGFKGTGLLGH
How it was run: as §1

USP5 = target: T4, USP5 (UniProt P45974)
T4 sequence (whole entry): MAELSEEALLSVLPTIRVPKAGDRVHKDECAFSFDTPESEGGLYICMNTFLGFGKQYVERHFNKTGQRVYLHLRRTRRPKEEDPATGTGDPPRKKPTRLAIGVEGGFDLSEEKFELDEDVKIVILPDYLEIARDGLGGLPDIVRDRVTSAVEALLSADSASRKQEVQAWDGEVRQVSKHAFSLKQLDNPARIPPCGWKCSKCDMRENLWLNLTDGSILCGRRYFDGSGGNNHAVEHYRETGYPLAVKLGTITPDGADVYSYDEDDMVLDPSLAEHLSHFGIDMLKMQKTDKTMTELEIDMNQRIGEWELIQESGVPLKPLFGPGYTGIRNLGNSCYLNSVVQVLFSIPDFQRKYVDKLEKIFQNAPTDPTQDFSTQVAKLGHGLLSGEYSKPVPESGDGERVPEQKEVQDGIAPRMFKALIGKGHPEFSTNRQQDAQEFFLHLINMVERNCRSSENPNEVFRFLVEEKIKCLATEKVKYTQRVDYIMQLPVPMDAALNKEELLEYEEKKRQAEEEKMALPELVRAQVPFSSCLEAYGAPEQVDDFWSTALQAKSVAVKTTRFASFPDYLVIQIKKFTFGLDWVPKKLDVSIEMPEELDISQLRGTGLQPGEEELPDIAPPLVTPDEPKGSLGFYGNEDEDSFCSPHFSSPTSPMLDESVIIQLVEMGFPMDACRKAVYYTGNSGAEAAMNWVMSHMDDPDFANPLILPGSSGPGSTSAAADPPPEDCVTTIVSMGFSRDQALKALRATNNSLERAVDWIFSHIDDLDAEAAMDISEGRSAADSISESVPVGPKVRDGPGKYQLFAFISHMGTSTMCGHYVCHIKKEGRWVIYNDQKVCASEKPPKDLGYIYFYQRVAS
How it was run: as §1

USP54 = USP54 (UniProt Q70EL1)
Sequence of USP54 (Q70EL1 whole entry): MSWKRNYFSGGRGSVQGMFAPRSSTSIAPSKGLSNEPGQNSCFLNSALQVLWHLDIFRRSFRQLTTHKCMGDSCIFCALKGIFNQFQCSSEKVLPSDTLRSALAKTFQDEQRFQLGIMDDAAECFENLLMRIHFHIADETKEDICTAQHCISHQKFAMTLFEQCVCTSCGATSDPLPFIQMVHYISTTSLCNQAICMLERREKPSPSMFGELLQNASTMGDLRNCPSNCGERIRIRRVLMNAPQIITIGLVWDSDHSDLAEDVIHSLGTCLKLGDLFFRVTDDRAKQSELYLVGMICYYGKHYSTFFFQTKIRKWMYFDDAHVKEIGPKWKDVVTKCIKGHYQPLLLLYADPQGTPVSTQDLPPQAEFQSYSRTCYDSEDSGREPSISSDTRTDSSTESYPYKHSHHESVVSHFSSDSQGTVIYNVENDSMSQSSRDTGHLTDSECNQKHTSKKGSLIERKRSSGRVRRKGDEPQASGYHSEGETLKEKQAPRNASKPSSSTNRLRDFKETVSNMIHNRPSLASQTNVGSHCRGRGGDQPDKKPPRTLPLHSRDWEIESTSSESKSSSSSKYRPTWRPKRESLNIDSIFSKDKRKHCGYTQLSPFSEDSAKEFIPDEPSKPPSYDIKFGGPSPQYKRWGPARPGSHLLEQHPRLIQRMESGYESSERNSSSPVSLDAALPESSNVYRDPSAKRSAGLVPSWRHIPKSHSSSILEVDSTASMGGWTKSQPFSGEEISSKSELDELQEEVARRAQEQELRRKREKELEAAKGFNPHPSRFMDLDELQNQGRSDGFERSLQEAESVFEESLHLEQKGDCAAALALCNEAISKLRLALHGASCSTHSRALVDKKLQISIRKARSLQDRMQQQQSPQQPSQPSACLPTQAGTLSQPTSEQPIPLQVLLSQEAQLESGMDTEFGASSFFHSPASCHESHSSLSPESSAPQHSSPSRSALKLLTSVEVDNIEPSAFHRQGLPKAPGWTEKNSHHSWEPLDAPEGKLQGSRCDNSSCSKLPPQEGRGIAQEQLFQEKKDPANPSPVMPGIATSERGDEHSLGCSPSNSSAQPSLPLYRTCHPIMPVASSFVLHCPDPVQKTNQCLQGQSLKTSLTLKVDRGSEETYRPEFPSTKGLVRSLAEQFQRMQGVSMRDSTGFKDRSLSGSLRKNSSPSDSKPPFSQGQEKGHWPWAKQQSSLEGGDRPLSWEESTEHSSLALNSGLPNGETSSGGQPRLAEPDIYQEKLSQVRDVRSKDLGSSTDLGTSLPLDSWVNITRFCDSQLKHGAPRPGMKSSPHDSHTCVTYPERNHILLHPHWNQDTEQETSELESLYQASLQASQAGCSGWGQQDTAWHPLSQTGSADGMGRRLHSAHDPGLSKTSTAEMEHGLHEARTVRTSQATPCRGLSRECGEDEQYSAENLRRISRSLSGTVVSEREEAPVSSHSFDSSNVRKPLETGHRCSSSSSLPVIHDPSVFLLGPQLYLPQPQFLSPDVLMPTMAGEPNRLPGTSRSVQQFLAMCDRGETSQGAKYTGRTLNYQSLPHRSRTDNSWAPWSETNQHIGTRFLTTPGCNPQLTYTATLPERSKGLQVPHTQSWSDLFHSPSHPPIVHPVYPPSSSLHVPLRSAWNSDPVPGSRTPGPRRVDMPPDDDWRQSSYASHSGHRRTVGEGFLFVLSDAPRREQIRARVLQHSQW
How it was run: as §1

USP7 = USP7 (UniProt Q93009)
Sequence of USP7 (Q93009 whole entry, looked up): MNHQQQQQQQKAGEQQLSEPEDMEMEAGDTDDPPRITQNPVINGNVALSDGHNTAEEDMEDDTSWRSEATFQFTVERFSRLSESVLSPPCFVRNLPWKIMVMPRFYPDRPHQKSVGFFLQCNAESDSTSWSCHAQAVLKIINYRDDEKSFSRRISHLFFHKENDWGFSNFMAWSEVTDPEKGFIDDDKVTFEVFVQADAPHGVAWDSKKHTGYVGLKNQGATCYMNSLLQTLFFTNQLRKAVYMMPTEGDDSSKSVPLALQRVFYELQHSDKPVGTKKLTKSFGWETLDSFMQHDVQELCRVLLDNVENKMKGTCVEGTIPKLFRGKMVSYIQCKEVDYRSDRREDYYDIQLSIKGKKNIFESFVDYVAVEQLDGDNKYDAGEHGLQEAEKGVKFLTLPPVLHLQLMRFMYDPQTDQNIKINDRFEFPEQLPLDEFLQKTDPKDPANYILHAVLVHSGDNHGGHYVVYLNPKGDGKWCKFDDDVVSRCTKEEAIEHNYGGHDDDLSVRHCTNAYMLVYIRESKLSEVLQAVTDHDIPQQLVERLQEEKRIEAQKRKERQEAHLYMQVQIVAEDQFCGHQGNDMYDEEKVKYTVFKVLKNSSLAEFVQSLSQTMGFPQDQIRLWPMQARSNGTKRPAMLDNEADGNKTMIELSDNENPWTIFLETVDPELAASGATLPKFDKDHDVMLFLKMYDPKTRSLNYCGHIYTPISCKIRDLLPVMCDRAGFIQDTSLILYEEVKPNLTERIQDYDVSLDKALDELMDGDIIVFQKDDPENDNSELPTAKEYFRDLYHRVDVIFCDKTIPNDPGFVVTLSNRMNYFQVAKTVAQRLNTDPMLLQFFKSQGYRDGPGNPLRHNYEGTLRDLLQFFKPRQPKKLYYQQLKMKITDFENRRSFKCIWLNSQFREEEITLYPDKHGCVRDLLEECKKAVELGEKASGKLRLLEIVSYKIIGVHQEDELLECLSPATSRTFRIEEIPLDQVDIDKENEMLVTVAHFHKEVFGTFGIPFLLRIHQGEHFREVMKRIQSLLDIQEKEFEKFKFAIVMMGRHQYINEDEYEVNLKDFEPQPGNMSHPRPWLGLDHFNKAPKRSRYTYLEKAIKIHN
How it was run: as §1

USP8 = target: T5, USP8 (UniProt P40818)
T5 sequence (whole entry): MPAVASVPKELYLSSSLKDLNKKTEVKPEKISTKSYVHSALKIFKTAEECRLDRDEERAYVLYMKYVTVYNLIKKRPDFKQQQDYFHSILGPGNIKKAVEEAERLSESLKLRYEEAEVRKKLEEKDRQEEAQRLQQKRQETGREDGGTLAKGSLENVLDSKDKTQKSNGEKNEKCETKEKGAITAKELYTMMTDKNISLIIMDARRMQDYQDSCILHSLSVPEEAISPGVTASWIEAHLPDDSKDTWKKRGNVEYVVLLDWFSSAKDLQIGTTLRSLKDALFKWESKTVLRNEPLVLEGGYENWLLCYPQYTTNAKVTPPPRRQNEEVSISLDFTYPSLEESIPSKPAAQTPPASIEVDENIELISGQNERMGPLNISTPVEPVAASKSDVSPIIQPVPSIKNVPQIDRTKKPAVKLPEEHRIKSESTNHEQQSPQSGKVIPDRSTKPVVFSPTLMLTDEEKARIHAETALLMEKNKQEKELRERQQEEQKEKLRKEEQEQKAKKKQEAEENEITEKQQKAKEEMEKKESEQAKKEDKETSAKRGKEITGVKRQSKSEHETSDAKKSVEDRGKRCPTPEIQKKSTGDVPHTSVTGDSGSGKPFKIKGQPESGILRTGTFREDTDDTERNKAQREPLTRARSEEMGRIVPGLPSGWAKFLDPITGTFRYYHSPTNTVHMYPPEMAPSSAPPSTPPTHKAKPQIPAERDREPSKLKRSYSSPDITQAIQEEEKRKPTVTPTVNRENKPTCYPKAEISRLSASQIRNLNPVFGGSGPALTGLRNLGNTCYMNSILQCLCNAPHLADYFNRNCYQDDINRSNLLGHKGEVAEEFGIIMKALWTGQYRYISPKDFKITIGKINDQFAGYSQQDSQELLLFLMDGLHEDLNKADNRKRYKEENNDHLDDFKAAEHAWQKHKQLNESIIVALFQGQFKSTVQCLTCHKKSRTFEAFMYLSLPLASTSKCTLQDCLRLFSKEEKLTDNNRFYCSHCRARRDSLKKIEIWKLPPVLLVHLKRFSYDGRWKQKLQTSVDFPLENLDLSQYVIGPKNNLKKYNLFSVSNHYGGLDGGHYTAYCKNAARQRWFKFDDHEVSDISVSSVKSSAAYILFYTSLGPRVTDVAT
How it was run: as §1

USP9X = USP9X (UniProt Q93008)
How it was run: as §1

UniProt O00487 = target: UniProt O00487
Sequence of UniProt O00487 (O00487 whole entry): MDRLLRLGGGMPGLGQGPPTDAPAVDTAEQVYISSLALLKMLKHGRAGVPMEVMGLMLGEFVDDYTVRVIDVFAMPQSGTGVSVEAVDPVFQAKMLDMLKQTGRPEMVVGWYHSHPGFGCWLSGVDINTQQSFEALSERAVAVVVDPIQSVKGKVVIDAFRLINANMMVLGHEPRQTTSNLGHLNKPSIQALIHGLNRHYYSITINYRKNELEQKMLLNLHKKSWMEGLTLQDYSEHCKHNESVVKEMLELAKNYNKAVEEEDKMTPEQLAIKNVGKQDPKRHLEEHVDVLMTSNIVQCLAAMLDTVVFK
How it was run: as §1

Measured: log2 ratio of Biotin-Ahx-Ub-VS probe labelling

O=C(CCl)NCCc1ccc2c(c1)OCCO2
inactive: USP42 0.217 | USP46 0.147 | USP47 0.109 | USP48 -0.413 | USP5 -0.336 | USP54 0.647 | USP7 -0.433 | USP8 0.0104 | USP9X -0.26 | UniProt O00487 -0.093
